This is an account of results in PubChem BioAssay (NCATS).

Records with an inconclusive call do not appear. Where a call stands in place of a potency, no number is given. Unmarked numbers belong to inactive results. Calls of active or inactive are those of the source. Calls come from the whole dose curve; as a rule, active = well fitted curve in the direction sought with a large enough effect; inconclusive = small, poorly fitted or top-dose-only effect, or another doubt; inactive = no such curve, though single readings can be large; an effect the other way counts as inactive or inconclusive.

In experiment [1] the target is Aldehyde dehydrogenase, mitochondrial (Homo sapiens) (UniProt P05091). Briefly: qHTS for Inhibitors of the Aldehyde Dehydrogenase Family (ALDH2) Primary screen (AID 2061308). Note: nearly all actives have a fitted effect of over 55% in size. Background: qHTS replaces the single test concentration by a dilution series.
For experiment [2], the target named is Retinaldehyde dehydrogenase 3 (Homo sapiens) (UniProt P47895). Put plainly: qHTS for Inhibitors of the Aldehyde Dehydrogenase Family (ALDH1A3) Primary screen (AID 2061315).

In the case of `CC(=O)NS(=O)(=O)c1ccc(NC(=O)c2cc(-c3ccc(C)c(C)c3)nc3ccccc23)cc1`, the Potency result in experiment [1] and in experiment [2] was “inactive” throughout.

For the compound `CC(C)c1ccc(=O)n(CC(=O)NCCc2ccccc2)n1`, the Potency result in experiment [1] and in experiment [2] was “inactive” throughout.

`COc1cccc(C(=O)NC2CCN(C#N)CC2)c1`: the Potency result in experiment [1] and in experiment [2] was “inactive” each time.

As to `Cc1ccc(NS(=O)(=O)c2ccc3c(c2)CCN(C(=O)C(F)(F)F)C3)cc1C`, the Potency entry in experiment [1] and in experiment [2] was “inactive” in each case.

As for `Cc1ccc(C2=NN(CC(=O)N(C)C(C)c3ccco3)C(=O)C2)cc1` (stereo not given), the Potency entry in experiment [1] and in experiment [2] was “inactive” in each case.

For the compound `Cc1cc2c(s1)c1cnn(Cc3ccc(F)c(F)c3)c(=O)c1n2C`, the Potency entry in experiment [1] and in experiment [2] was “inactive” each time.

Consider `C/C=C/C=C/C=C/C(=O)O[C@@H]1C=C2COC(=O)[C@]2(O)[C@@]2(C)CCCC(C)(C)[C@H]12`, for which the Potency entry in experiment [1] and in experiment [2] was “inactive” in each case.

For `CCC(=O)NC(c1cccs1)c1ccc2cccnc2c1O` (stereo not given), the Potency entry in experiment [1] and in experiment [2] was “inactive” each time.

In the case of `COc1cccc(C)c1NC(=O)C(OC(=O)CNC(=O)c1ccccc1)c1ccccc1` (stereo not given), the Potency entry in experiment [1] and in experiment [2] was “inactive” throughout.

Regarding `CCc1ccc(NC(=O)c2cnn3c(C)cc(C)nc23)cc1`, the Potency entry in experiment [1] and in experiment [2] was “inactive” each time.

On to `COc1cccc(C2=Nn3c(nnc3-c3cccc(OC)c3)SC2)c1`, for which the Potency result in experiment [1] and in experiment [2] was “inactive” each time.

Consider `O=[S+]([O-])(Nc1nccs1)c1ccc(NCc2ccc(Cl)c(Cl)c2)cc1`, for which the Potency result in experiment [1] and in experiment [2] was “inactive” throughout.

Turning to `O=S(=O)(NCCNc1nc(-c2ccco2)nc2ccccc12)c1ccccc1`, the Potency result in experiment [1] and in experiment [2] was “inactive” each time.

`O=C1CCCC2=C1C(c1cccnc1)N=C(Nc1nc3ccccc3o1)N2` (stereo not given): the Potency result in experiment [1] and in experiment [2] was “inactive” each time.

For the compound `O=C(NC(c1ccco1)c1cc(Cl)c2cccnc2c1O)c1ccccc1` (stereo not given), the Potency entry in experiment [1] and in experiment [2] was “inactive” throughout.

On to `COCOC1CCC(C(=O)Nc2ccc([S+](=O)([O-])Nc3nccs3)cc2)CC1` (stereo not given), for which the Potency result in experiment [1] and in experiment [2] was “inactive” each time.

Turning to `Cc1cc(C)nc(NC(=S)N2CCN(S(=O)(=O)c3cccc(C(F)(F)F)c3)CC2)c1`, the Potency entry in experiment [1] and in experiment [2] was “inactive” throughout.

As for `Cc1ccc(C)c(-c2cc(C(F)(F)F)nn2-c2ccc(S(N)(=O)=O)cc2)c1`, the Potency entry in experiment [1] and in experiment [2] was “inactive” throughout.

On to `COc1ccccc1S(=O)(=O)Nc1cnccc1C(=O)Nc1nc(-c2ccccc2)cs1`, for which the Potency entry in experiment [1] and in experiment [2] was “inactive” each time.

As for `Cc1cc(C)nc(NC(=S)N2CCN(c3nc(C)cnc3C)CC2)c1`, the Potency result in experiment [1] and in experiment [2] was “inactive” throughout.

For the compound `O=c1c2ccc(F)cc2nc2sc(Nc3ccc4c(c3)CCC4)nn12`, the Potency entry in experiment [1] and in experiment [2] was “inactive” in each case.

Turning to `O=C(Nc1ccc2ccccc2c1)Nc1nnc(-c2ccccc2Cl)s1`, the Potency entry in experiment [1] and in experiment [2] was “inactive” throughout.

For the compound `O=C(Cc1ccccc1)Nc1sc2c(c1C(=O)Nc1cccc(Cl)c1)CCCC2`, the Potency result in experiment [1] and in experiment [2] was “inactive” in each case.

Regarding `O=c1c2ccc(Cl)cc2nc2sc(Nc3ccc4c(c3)CCC4)nn12`, the Potency entry in experiment [1] and in experiment [2] was “inactive” in each case.

On to `COc1cc(OC)cc(-c2ccc3c(-c4ccc(F)cc4)[nH]nc3n2)c1`, for which the Potency result in experiment [1] and in experiment [2] was “inactive” throughout.

`N#Cc1ccc(NS(=O)(=O)c2ccc3c(c2)CCC(=O)N3)cc1`: the Potency result in experiment [1] and in experiment [2] was “inactive” each time.

As to `NC(=O)C1CCN(c2ncc(-c3cccc(F)c3)s2)CC1`, the Potency entry in experiment [1] and in experiment [2] was “inactive” in each case.

Turning to `COC(=O)C1=C(C)NC(COC(N)=O)=C(C(=O)OC(C)C)C1c1cccc(Cl)c1Cl` (stereo not given), the Potency result in experiment [1] and in experiment [2] was “inactive” in each case.

Regarding `O=C1c2ccccc2C(=O)N1c1ccc(O)cc1`, the Potency entry in experiment [1] and in experiment [2] was “inactive” throughout.

In the case of `Cc1cccc(C)c1-n1c(SCC(=O)Nc2ccc(F)cc2)nnc1-c1cccc([S+](=O)([O-])N2CCCC2)c1`, the Potency entry in experiment [1] and in experiment [2] was “inactive” throughout.

For the compound `N#Cc1c(-c2ccc(OCCOCCOCCN)cc2)no[n+]1[O-]`, the Potency entry in experiment [1] and in experiment [2] was “inactive” in each case.

As for `CC(C)(C#CCSc1nnc(-c2cccc3ccccc23)o1)OC(=O)c1ccc(F)cc1`, the Potency entry in experiment [1] and in experiment [2] was “inactive” throughout.

Consider `COc1ccc(-c2csc(NC(=O)c3ccccc3NS(=O)(=O)c3ccc(C)cc3)n2)cc1`, for which the Potency entry in experiment [1] and in experiment [2] was “inactive” throughout.

On to `O=S(=O)(NCc1ccccc1F)c1ccc(O)c2ncccc12`, for which the Potency entry in experiment [1] and in experiment [2] was “inactive” each time.

For `CC[C@H](C)[C@H](NC(=O)[C@H]([C@@H](C)CC)N(C)C(C)=O)C(=O)N[C@H](C(=O)N[C@@H](CC(C)C)C(=O)[C@@]1(C)CO1)[C@@H](C)O`, the Potency entry in experiment [1] and in experiment [2] was “inactive” in each case.

`Cc1cnc(-c2ccccc2C(C)C)nc1NCc1ccc(-c2ccc(F)nc2)cc1`: the Potency entry in experiment [1] and in experiment [2] was “inactive” in each case.

With `O=C1CCc2cc(S(=O)(=O)Nc3cccc(C(F)(F)F)c3)ccc2N1`, the Potency result in experiment [1] and in experiment [2] was “inactive” throughout.

On to `C=C1C(O)C(O)C2(CC3C(C)=CCC4C(C)(CO)CCCC34C)OC2C1O` (stereo not given), for which the Potency entry in experiment [1] and in experiment [2] was “inactive” each time.

In the case of `Cc1cc(C)n2ncc(C(=O)Nc3cccc(C(F)(F)F)c3)c2n1`, the Potency entry in experiment [1] and in experiment [2] was “inactive” each time.

As to `CCN(CC)CCCCn1c(-c2ccccc2)nc2c(NCCOC)nc(C)nc21`, the Potency result in experiment [1] and in experiment [2] was “inactive” in each case.
